Values joined by “and” are separate entries in the source; they are usually repeats but may differ in a detail not shown here. Equal values may be shown once. Among all 5,500 compounds or so, about 2,000 (36%) were called active. Another 18% or so got no clear call; they are omitted. No stated cut-off is given here; in the data, active means normalized growth mostly below about 0.91 (no sharp cut-off); inconclusive means no clear call, values can overlap the other calls; inactive means mostly above about 0.92. The list shows a part of the results.
Experiment: chemical genetic growth profiling, strain panel (AID 1159580);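 further: tested at 20 µM; growth read once vehicle control cultures reached saturation at 30 °C; 1 = growth at the plate median or of vehicle wells; lower values mean less growth of the strain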
Conditions: S. cerevisiae deletion strains, growth OD

Measured: normalized growth

Cc1cc(O)c(C=O)c(O)c1C(=O)O
inactive: locus YAL021C, strain ccr4, active compounds read low 0.991 | locus YAL026C, strain drs2, active compounds read low 1.01 | locus YAL030W, strain snc1, active compounds read low 0.997 | locus YBL061C, strain skt5, active compounds read low 1.01 | locus YBR009C, strain hhf1, active compounds read low 1.02 | locus YBR021W, strain FUR4, active compounds read low 1.05 | locus YBR023C, strain chs3, active compounds read low 1.01 | locus YBR171W, strain sec66, active compounds read low 1 | locus YBR229C, strain ROT2, active compounds read low 0.999 | locus YBR231C, strain swc5, active compounds read low 0.99 | locus YBR279W, strain paf1, active compounds read low 0.997 | locus YCL011C, strain gbp2, active compounds read low 1.01 | locus YCL016C, strain dcc1, active compounds read low 1.01 | locus YCL029C, strain bik1, active compounds read low 1.02 | locus YCL061C, strain MRC1, active compounds read low 1.01 | locus YCL069W, strain vba3, active compounds read low 1 | locus YCR088W, strain abp1, active compounds read low 1.01 | locus YDL005C, strain med2, active compounds read low 1.01 | locus YDL035C, strain GPR1, active compounds read low 1.03 | locus YDL040C, strain nat1, active compounds read low 1.01 | locus YDL074C, strain BRE1, active compounds read low 1.06 | locus YDL101C, strain DUN1, active compounds read low 1.03 | locus YDL185W, strain tfp1, active compounds read low 0.987 | locus YDL192W, strain arf1, active compounds read low 1.03 | locus YDR001C, strain nth1, active compounds read low 0.999 | locus YDR069C, strain doa4, active compounds read low 0.977 | locus YDR101C, strain arx1, active compounds read low 1.04 | locus YDR137W, strain rgp1, active compounds read low 1.01 | locus YDR150W, strain NUM1, active compounds read low 0.983 | locus YDR159W, strain sac3, active compounds read low 1.01 | locus YDR162C, strain NBP2, active compounds read low 1.02 | locus YDR195W, strain ref2 0.99 | locus YDR297W, strain sur2, active compounds read low 0.997 | locus YDR318W, strain mcm21, active compounds read low 1 | locus YDR334W, strain swr1, active compounds read low 0.987 | locus YDR335W, strain msn5, active compounds read low 0.991 | locus YDR388W, active compounds read low 0.997 | locus YDR392W, strain spt3, active compounds read low 0.962 | locus YDR502C, strain sam2, active compounds read low 1.03 | locus YEL003W, strain gim4, active compounds read low 0.995 | locus YEL037C, strain rad23, active compounds read low 0.993 | locus YEL061C, strain CIN8 (second series), active compounds read low 0.999 | locus YEL061C, strain CIN8, active compounds read low 1.01 | locus YER015W, strain faa2, active compounds read low 1 | locus YER016W, strain bim1, active compounds read low 1 | locus YER110C, active compounds read low 1.01 | locus YER111C, strain swi4, active compounds read low 1 | locus YER155C, strain BEM2 (second series), active compounds read low 1 | locus YER155C, strain BEM2, active compounds read low 1.01 | locus YER167W, strain BCK2, active compounds read low 1.03 | locus YFR010W, strain ubp6, active compounds read low 0.999 | locus YGL078C, strain dbp3, active compounds read low 1.01 | locus YGL086W, strain mad1, active compounds read low 1.03 | locus YGL167C, strain pmr1, active compounds read low 0.989 | locus YGL173C, strain kem1, active compounds read low 1.01 | locus YGL227W, strain vid30, active compounds read low 0.999 | locus YGL240W, strain doc1, active compounds read low 0.929 | locus YGL248W, strain PDE1, active compounds read low 1.03 | locus YGL253W, strain hxk2, active compounds read low 1 | locus YGR078C, strain PAC10, active compounds read low 1.06 | locus YGR135W, strain pre9, active compounds read low 1.02 | locus YGR252W, strain gcn5, active compounds read low 1 | locus YHR013C, strain ard1, active compounds read low 1.01 | locus YHR027C, strain rpn1, active compounds read low 0.992 | locus YHR030C, strain SLT2, active compounds read low 1 and 1.02 | locus YHR079C, strain IRE1 (second series), active compounds read low 1.01 | locus YHR079C, strain IRE1, active compounds read low 1.04 | locus YHR094C, strain hxt1, active compounds read low 1.01 | locus YHR129C, strain ARP1, active compounds read low 1.02 | locus YHR142W, strain chs7, active compounds read low 1.03 | locus YHR200W, strain rpn10, active compounds read low 1.02 | locus YIL066C, strain RNR3, active compounds read low 1.05 | locus YIL073C, strain SPO22, active compounds read low 1.12 | locus YIL125W, strain kgd1, active compounds read low 1 | locus YIR030C, strain dcg1, active compounds read low 1.02 | locus YJL092W, strain hpr5, active compounds read low 1.01 | locus YJL095W, strain BCK1 (second series), active compounds read low 1.01 | locus YJL095W, strain BCK1, active compounds read low 1.1 and 1 | locus YJL115W, strain asf1, active compounds read low 0.999 | locus YJL129C, strain trk1, active compounds read low 1.05 | locus YJL134W, strain LCB3, active compounds read low 0.993 | locus YJL154C, strain vps35, active compounds read low 0.996 | locus YJL164C, strain tpk1, active compounds read low 1.02 | locus YJL166W, strain qcr8, active compounds read low 1.01 | locus YJL168C, strain set2, active compounds read low 0.997 | locus YJL187C, strain SWE1 (second series), active compounds read low 1.05 | locus YJL187C, strain SWE1, active compounds read low 0.998 | locus YJR043C, strain POL32, active compounds read low 1.02 | locus YJR066W, strain TOR1, active compounds read low 0.93 | locus YJR075W, strain HOC1, active compounds read low 1.06 | locus YKL009W, strain mrt4, active compounds read low 1.04 | locus YKL068W, active compounds read low 0.987 | locus YKL085W, strain MDH1 (second series), active compounds read low 1 | locus YKL085W, strain MDH1, active compounds read low 1 | locus YKL160W, strain elf1, active compounds read low 1.03 | locus YKR001C, strain vps1, active compounds read low 1.03 | locus YKR026C, strain gcn3, active compounds read low 1.01 | locus YKR091W, strain srl3, active compounds read low 1.01 | locus YLL001W, strain dnm1, active compounds read low 1.02 | locus YLL026W, active compounds read low 1.01 | locus YLL041C, strain sdh2, active compounds read low 0.997 | locus YLR027C, strain aat2, active compounds read low 1.01 | locus YLR039C, strain RIC1, active compounds read low 1.09 | locus YLR058C, strain SHM2, active compounds read low 0.965 | locus YLR102C, strain apc9, active compounds read low 1.01 | locus YLR113W, strain HOG1, active compounds read low 1.07 | locus YLR221C, strain rsa3, active compounds read low 1.03 | locus YLR258W, strain gsy2, active compounds read low 1 | locus YLR262C, strain YPT6 (second series), active compounds read low 1.01 | locus YLR262C, strain YPT6, active compounds read low 1.14 | locus YLR268W, strain sec22, active compounds read low 1.04 | locus YLR320W, strain mms22, active compounds read low 1.05 | locus YLR330W, strain CHS5, active compounds read low 1 | locus YLR342W, strain FKS1 (second series), active compounds read low 1.01 | locus YLR342W, strain FKS1, active compounds read low 1.01 | locus YLR357W, strain rsc2, active compounds read low 1.02 | locus YLR370C, strain arc18, active compounds read low 1 | locus YLR371W, strain rom2, active compounds read low 1.01 | locus YLR384C, strain iki3, active compounds read low 0.999 | locus YLR418C, strain cdc73, active compounds read low 1.05 | locus YML016C, strain PPZ1, active compounds read low 1.01 | locus YML032C, strain rad52, active compounds read low 0.985 | locus YML120C, strain ndi1, active compounds read low 1.01 | locus YML124C, strain tub3, active compounds read low 1.01 | locus YMR058W, strain fet3, active compounds read low 0.987 | locus YMR078C, strain ctf18, active compounds read low 0.999 | locus YMR125W, strain sto1, active compounds read low 1.01 | locus YMR129W, active compounds read low 1 | locus YMR205C, strain PFK2, active compounds read low 1.05 | locus YMR223W, strain ubp8, active compounds read low 1.02 | locus YMR231W, strain pep5, active compounds read low 0.989 | locus YMR263W, strain SAP30, active compounds read low 1.06 | locus YMR307W, strain GAS1, active compounds read low 1.08 | locus YNL067W, strain RPL9B, active compounds read low 1.05 | locus YNL071W, strain lat1, active compounds read low 1.01 | locus YNL183C, strain NPR1, active compounds read low 0.946 | locus YNL209W, strain ssb2, active compounds read low 0.992 | locus YNL233W, strain BNI4, active compounds read low 1.09 | locus YNL248C, strain rpa49, active compounds read low 1.01 | locus YNL250W, strain rad50, active compounds read low 0.986 | locus YNL271C, strain bni1, active compounds read low 1 | locus YNL298W, strain CLA4, active compounds read low 1.01 | locus YNL307C, strain MCK1, active compounds read low 1.03 | locus YNL322C, strain KRE1 (second series), active compounds read low 1.01 | locus YNR049C, strain mso1, active compounds read low 1.01 | locus YNR052C, strain pop2, active compounds read low 0.992 | locus YOL012C, strain htz1 0.989 | locus YOL147C, strain pex11, active compounds read low 1 | locus YOR001W, strain rrp6, active compounds read low 1.02 | locus YOR061W, strain CKA2, active compounds read low 1 | locus YOR069W, strain VPS5, active compounds read low 1.01 | locus YOR070C, strain gyp1, active compounds read low 0.998 | locus YOR080W, strain dia2, active compounds read low 0.998 | locus YOR083W, strain WHI5, active compounds read low 1.04 | locus YOR106W, strain vam3, active compounds read low 1.03 | locus YOR136W, strain idh2, active compounds read low 1.03 | locus YOR144C, strain elg1, active compounds read low 1 | locus YOR184W, strain ser1, active compounds read low 1.05 | locus YOR231W, strain MKK1, active compounds read low 1.04 | locus YOR265W, strain rbl2, active compounds read low 1.01 | locus YOR270C, strain vph1, active compounds read low 1.02 | locus YOR290C, strain snf2, active compounds read low 1.02 | locus YOR316C, strain cot1, active compounds read low 1.01 | locus YPL051W, strain arl3, active compounds read low 0.999 | locus YPL078C, strain atp4, active compounds read low 1.01 | locus YPL106C, strain sse1, active compounds read low 0.995 | locus YPL240C, strain hsp82, active compounds read low 1 | locus YPL241C, strain CIN2, active compounds read low 0.995 | locus YPL256C, strain CLN2, active compounds read low 1.03 | locus YPR119W, strain clb2, active compounds read low 0.999 | locus YPR141C, strain kar3, active compounds read low 0.993 | locus YPR163C, strain tif3, active compounds read low 1 | locus YPR167C, strain met16, active compounds read low 1.01 | strain wtn01, active compounds read low 1.04

— PubChem BioAssay AID1159580 (chemical genetic matrix, 2015)
